Source: PubChem BioAssay
Most compounds without a hit are left out; they make up all but 3.8% or so of the library.
A549 tox-1: Nrf2 qHTS screen for inhibitors: counterscreen for cytotoxicity; A549 ARE-Fluc cells, CellTiter-Fluor viability, 18-24 h; Potency, µM (highest dose often 46 µM), hits mostly inhibitors; actives 0.16% (n = 390,000); AID 504648, 2011
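A549 ARE-Fluc cells in 5% FBS OPTI-MEM, 5000 cells/well, rested 2 h then exposed to compounds in concentration-response for 18-24 h at 37 °C. Viability by CellTiter-Fluor fluorescence (Ex 405/Em 525) after 30 min; luciferase luminescence (BugLite, 15 min, RT) read afterwards.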
TGFb SMAD3 inh: qHTS for Inhibitors of TGF-b; HepG2 CAGA-GFP TGF-b/SMAD3 reporter, GFP fluorescence, 18 h; TGF-beta stimulated, 500 pg/mL final; Potency, µM (doses to about 46.1 µM), hits mostly inhibitors; actives 1.2% (n = 410,000); also: nearly all actives have a fitted effect of over 65% in size
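First, reporter cells (HEPG2 CAGA-GFP) rested 2 h at 37 degrees C. Next, compounds were pinned in and TGF-beta added to 500 pg/mL final. After 18 h, GFP was imaged per cell and summed per well.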
ATXN viability: Viability Counterscreen for Primary qHTS for Inhibitors of ATXN expression. actives 0.49% (n = 400,000). Potency, µM (series often up to 56.7 µM), actives largely listed as cytotoxic. S2 cells (HEK-293 line with an ATXN2-luciferase reporter) viability, CellTiter-Fluor protease fluorescence, 24 h; also: nearly all actives have a fitted effect of over 40% in size
ATXN2 expr inh: Primary qHTS for Inhibitors of ATXN expression | HEK-293 ATXN2-luciferase reporter, luminescence, 24 h | actives 0.72% (n = 360,000) | Potency, µM (top dose mostly 57 µM), most hits filed as inhibitors; also: nearly all actives have a fitted effect of over 55% in size
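qHTS (up to 57 uM final) was run with 24 h compound exposure of reporter cells at 37 °C. Each well was multiplexed: SteadyGlo luminescence measured ATXN2-luciferase expression after a fluorogenic Gly-Phe-AFC viability readout (25 uM final).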
Nrf2 block: Nrf2 qHTS screen for inhibitors. A549 ARE-Fluc reporter, luciferase luminescence, 18-24 h. Potency, µM (top dose mostly 46 µM), actives largely listed as inhibitors. actives 2.1% (n = 360,000). AID 504444, 2011; also: nearly all actives have a fitted effect of over 60% in size
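A549 ARE_Fluc cells (5000/well, 5% FBS OPTI-MEM) pre-incubated 2 h, then treated with compounds 18-24 h at 37C/5% CO2 in concentration-response. CellTiter-Fluor viability read first; BugLite luciferase luminescence after 15 min at room temperature gives Nrf2 activity.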
HepG2 viability: qHTS for Inhibitors of TGF-b: Cytotox Counterscreen; Potency, µM (titrated, usually from 46.1 µM), actives largely listed as cytotoxic; HepG2 CAGA-GFP viability, ATP luminescence, 18 h; actives 0.76% (n = 410,000); AID 588856, 2011
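CellTiter-Glo luminescence gave cytotoxicity after 18 hours at 37 degrees C. The cells were HepG2 CAGA-GFP in 1% FBS DMEM, stimulated with 500 pg/mL TGF-beta after compound addition. %Activity was normalised to no-cell wells (complete cell-killing) and DMSO (no toxicity), and curves were fitted and classified.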
FLuc enzyme inh: Nrf2 qHTS screen for inhibitors: Purified Fluc Biochemical Counterscreen for Hit Validation. purified firefly luciferase, luminescence inhibition. AID 720522, 2013. Potency, µM (titrated, usually from 57.5 µM), most hits filed as inhibitors. shares compounds with Nrf2 block. actives 4% (n = 1,400); also: nearly all actives have a fitted effect of over 65% in size
Target sequence (P08659 whole entry, looked up): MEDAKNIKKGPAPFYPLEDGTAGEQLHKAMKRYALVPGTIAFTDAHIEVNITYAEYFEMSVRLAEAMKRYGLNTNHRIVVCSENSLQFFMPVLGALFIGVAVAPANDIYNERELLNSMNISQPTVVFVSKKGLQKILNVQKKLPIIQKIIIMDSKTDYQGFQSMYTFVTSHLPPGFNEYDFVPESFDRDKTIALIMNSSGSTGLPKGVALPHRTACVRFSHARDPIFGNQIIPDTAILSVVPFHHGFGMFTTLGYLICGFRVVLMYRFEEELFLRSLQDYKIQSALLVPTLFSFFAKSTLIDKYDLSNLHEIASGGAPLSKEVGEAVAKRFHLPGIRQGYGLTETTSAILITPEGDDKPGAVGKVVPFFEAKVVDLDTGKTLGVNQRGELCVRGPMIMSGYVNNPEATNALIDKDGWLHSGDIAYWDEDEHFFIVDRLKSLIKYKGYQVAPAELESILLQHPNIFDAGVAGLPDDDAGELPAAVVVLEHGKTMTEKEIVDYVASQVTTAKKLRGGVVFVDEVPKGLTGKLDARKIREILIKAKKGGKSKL
A549 tox-2: Nrf2 qHTS screen for inhibitors: A549 ARE-Fluc Cytotoxicity Counterscreen for Hit Validation; shares compounds with Nrf2 block; Potency, µM (highest dose often 46.1 µM), actives largely listed as inhibitors; A549 ARE-Fluc cells, cytotoxicity counterscreen; AID 720523, 2013; actives 2% (n = 1,400);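 also: cells exposed to compounds for 18 to 24 hours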
Nrf2 ARE inh: Nrf2 qHTS screen for inhibitors: Nrf2 A549 ARE-Fluc Confirmation Assay for Hit Validation. shares compounds with Nrf2 block. A549 ARE-firefly luciferase reporter, luminescence. AID 720524, 2013. Potency, µM (series often up to 46.1 µM), hits mostly inhibitors. actives 74% (n = 1,400); also: nearly all actives have a fitted effect of over 65% in size
A number is an active result; – = inactive; ? = inconclusive; · = not tested or not shown; [ ] = remark or other dose. Calls follow the shape of the dose curve; as a rule, active = well fitted curve in the direction sought with a large enough effect; inconclusive = small, poorly fitted or top-dose-only effect, or another doubt; inactive = no such curve, though single readings can be large; an effect the other way counts as inactive or inconclusive.

SMILES	A549 tox-1	TGFb SMAD3 inh	ATXN viability	ATXN2 expr inh	Nrf2 block	HepG2 viability	FLuc enzyme inh	A549 tox-2	Nrf2 ARE inh
CCOc1ccccc1OCCCNCc1ccco1	–	–	–	–	–	–	·	·	·
O=C(CCCc1nc(-c2ccc(Cl)cc2)no1)NC1CCCC1	–	?	?	–	4.1µM	–	–	–	5.2µM
COc1ccc(NS(=O)(=O)c2cccc(NC(=O)c3ccc(S(=O)(=O)N4CCCCCC4)cc3)c2)cc1	?	–	?	?	5.8µM	–	–	–	5.8µM
COc1ccc(C)cc1NC(=O)C(OC(=O)CNC(=O)c1ccccc1)c1ccccc1 (stereo not given)	–	·	·	·	–	·	·	·	·
Cc1ccc(OCC(O)CN2CCOCC2)cc1 (stereo not given)	–	–	?	·	–	–	·	·	·
COc1cc(OC)c(/C=C/c2ccc3ccccc3[n+]2C)c(OC)c1	·	–	·	·	·	–	–	?	1.64µM
S=C(NCc1ccccc1)Nc1cccc2cnccc12	–	–	–	?	2.59µM	–	–	–	7.31µM
COc1ccc(-c2noc(CSc3nnc(-c4ccncc4)n3-c3cccc(C)c3)n2)cc1OC	–	–	?	–	?	–	·	·	·
COc1ccc(CC(=O)Nc2ccncc2Cl)cc1	–	–	–	–	5.2µM	–	–	–	?
O=C(NCc1cccs1)c1ccc2ccccc2n1	–	–	–	–	?	–	·	·	·
COc1cccc(NC(=O)c2ccc(-c3nc(COc4ccc(C)cc4)c(C)o3)cc2)c1	–	–	·	·	5.2µM	–	–	–	?
Cc1cc(C)cc(C(=O)Nc2ccc(-c3cn4cccnc4n3)cc2)c1	–	?	–	–	9.2µM	–	–	–	?
CCOc1ccc(S(=O)(=O)Nc2cccc(C(=O)NCC3CCCO3)c2)cc1 (stereo not given)	–	–	–	–	?	–	·	·	·
Cc1ccccc1/C=C/c1cccc[n+]1C	–	–	·	·	1.84µM	–	–	–	4.11µM
N=c1c2c(n(Cc3ccccc3)c3c1CCC3)CCC2	?	–	–	–	1.5µM	–	–	–	?
Cc1ccc(Nc2ncnc3c2cnn3-c2ccccc2)c(C)c1	–	–	–	–	·	–	·	·	·
CCC1CN(CCNC(=O)c2ccc(N3CCOCC3)cc2)Cc2cc(OC)ccc2O1 (stereo not given)	·	·	–	·	·	·	·	·	·
COc1cccc(CN2CCc3nnc(CCc4ccccc4)n3CC2)c1OC	·	·	–	·	·	·	·	·	·
COc1ccc2[nH]c(=O)c3c(c2c1)OC(C)(C)C=C3	–	?	–	–	8.2µM	–	–	–	11.6µM
Cc1ccc(CS(=O)(=O)c2ncc(Cl)c(C(=O)Nc3nc4ccc(F)cc4s3)n2)cc1	?	?	?	–	?	–	·	·	·
COc1cc(C=O)ccc1OCCCOc1ccccc1[N+](=O)[O-]	–	–	–	–	–	–	·	·	·
C[C@]12C=CC(=O)C=C1CC[C@@H]1[C@@H]2[C@@H](O)C[C@@]2(C)[C@H]1CC[C@]2(O)C(=O)COC(=O)CCC(=O)O	–	–	?	–	0.0461µM	–	–	–	0.231µM
COc1ccc(Cl)cc1NC(=O)c1cc2c(=O)n3ccccc3nc2s1	–	·	·	·	1.64µM	–	–	?	23.1µM
CN(C)c1ccc(/C=C/c2ccc3ncccc3c2)cc1	·	–	·	·	·	–	·	·	·
CCc1ccc(OCC(=O)Nc2ccc3c(c2)c2ccccc2n3CC)cc1	–	–	–	–	?	–	·	·	·
SMILES	A549 tox-1	TGFb SMAD3 inh	ATXN viability	ATXN2 expr inh	Nrf2 block	HepG2 viability	FLuc enzyme inh	A549 tox-2	Nrf2 ARE inh
C[C@]12C=CC(=O)C=C1CC[C@@H]1C2C(O)C[C@@]2(C)C1CC[C@]2(O)C(=O)COC(=O)CCC(=O)NC(CC(=O)O)C(=O)O (stereo not given in full)	–	–	–	·	0.103µM	–	–	–	0.259µM
CCCCCc1c(-c2ccccc2)ncn1CCc1ccccc1OC	·	·	?	–	·	·	·	·	·
Cc1nc2nncn2c(Nc2ccc(F)cc2)c1C	–	?	?	–	?	–	·	·	·
CCOC(CNC(=O)C1CCN(S(=O)(=O)c2ccc3nc4c(c(C(=O)O)c3c2)CCCCC4)CC1)OCC	–	–	–	·	–	–	·	·	·
Cc1nc(N2CCCCC2)sc1C(=O)c1cccc([N+](=O)[O-])c1	–	–	–	–[11.3 µM]	2.91µM	–	–	–	–
COC(=O)[C@]12CCCCC=C1N(CCC1=CCCCC1)C(=O)[C@H](CC(=O)N1CCOCC1)C2	·	·	?	–	·	·	·	·	·
CCOc1ccc(S(=O)(=O)NCc2ccncc2)cc1	–	?	–	–	0.41µM	–	–	–	0.65µM
Cc1nn(-c2ccc(NC(=O)c3ccncc3)cc2)c(C)c1Cl	–	–	–	?	3.7µM	–	–	–	7.3µM
CCCCCc1ccc(OCCOCCn2c[n+](C)c3ccccc32)c(CCCCC)c1	–	?	18µM	·	7.3µM	–	–	?	·
Cc1cccc(C)c1N(CCCc1cccnc1)C(=O)C(C)N (stereo not given)	·	·	–	·	·	·	·	·	·
O=C(Nc1ccc2nc(SCC(=O)N3CCc4ccccc43)sc2c1)c1ccccc1	–	–	·	·	–	–	·	·	·
CCOc1ccc(C(=O)N2CC(=O)Nc3ccc(C)cc3C2c2ccc(F)cc2)cc1OCC (stereo not given)	–	?	?	–	–[9.27 µM]	–	·	·	·
CN1/C(=C\C(=O)C[n+]2cccc(Br)c2)C(C)(C)c2ccccc21	–	–	–	–	3.3µM	–	–	–	4.1µM
CCOc1ccc(-n2c(-c3ccc(OC)cc3)c[n+]3c2CCCCC3)cc1	?	?	–	·	2.6µM	–	–	–	3.7µM
COc1ccc2c(c1)CC/C(=C\Nc1ccc3c(c1)OCO3)C2=O	?	–	–	–	–	–	·	·	·
CN(C)c1ccc(/C=C/c2cccc3cc4ccccc4nc23)cc1	·	1.6µM	·	·	·	14µM	19µM	?	1.6µM
